# Measured values reported in PubChem BioAssay (Tox21).
# Results filed as inconclusive are left out. A call without a number means that no potency is given here. Calls of active or inactive are those of the source. Unless noted, calls follow the shape of the dose curve; as a rule, active = well fitted curve in the direction sought with a large enough effect in the repeat runs; inconclusive = weak or mixed curves; inactive = no such curve, though single readings can be large; an effect the other way counts as inactive or inconclusive.
# Legend:
# [1] = qHTS assay to identify small molecule agonists of the peroxisome proliferator-activated receptor delta (PPARd) signaling pathway - cell viability counter screen (AID 743211); also: nearly all actives have a fitted effect of over 55% in size
# Outline: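 Luminescent ATP viability assay (CellTiter-Glo, 30 min RT) in UAS-bla HEK293H cells carrying the PPAR delta reporter construct, 3000 cells/well, after a 17 h compound treatment at 37 C.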
# [2] = target: Peroxisome proliferator-activated receptor delta (Homo sapiens) (UniProt Q03181); test: qHTS assay to identify small molecule agonists of the peroxisome proliferator-activated receptor delta (PPARd) signaling pathway (AID 743212; calls by dose curve)
# Outline: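 Beta-lactamase reporter readout: a ratiometric FRET signal from the LiveBLAzer substrate after 2 h at room temperature. Compound exposure at 37 °C in PPARδ-bla HEK293H cells driven by an upstream activator sequence.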
# [3] = qHTS assay to identify small molecule agonists of the farnesoid-X-receptor (FXR) signaling pathway - cell viability counter screen (AID 743218); also: nearly all actives have a fitted effect of over 45% in size
# Outline: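 Luminescence from CellTiter-Glo, read after 30 min at RT, reports viability of GeneBLAzer FXR-UAS-bla HEK 293T cells treated 16 h with compounds in the wells used for the beta-lactamase reporter.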
# [4] = qHTS assay to identify small molecule antagonists of the farnesoid-X-receptor (FXR) signaling pathway - cell viability counter screen (AID 743221; active = well fitted cell-killing curve with a large enough effect in the repeat runs, not every such curve was filed as active; also: nearly all actives have a fitted effect of over 50% in size)
# Outline: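 In GeneBLAzer FXR-UAS-bla HEK 293T cells stimulated with 50 uM chenodeoxycholic acid (final), compounds acted for 16 h at 37 C. Viability was assessed afterwards by CellTiter-Glo luminescence.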
# [5] = target: Vitamin D3 receptor (Homo sapiens) (UniProt P11473); test: qHTS assay to identify small molecule agonists of the vitamin D receptor (VDR) signaling pathway (AID 743222; calls by dose curve)
# Outline: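 Beta-lactamase reporter readout (LiveBLAzer B/G FRET, 2 h RT) in VDR-bla cells after 16 h compound treatment at 37C, 5% CO2; cells pre-incubated 4 h before pin transfer of DMSO solutions.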
# [6] = qHTS assay to identify small molecule antagonists of the vitamin D receptor (VDR) signaling pathway - cell viability counter screen (AID 743225); also: nearly all actives have a fitted effect of over 50% in size
# Outline: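 Luminescent cell viability (CellTiter-Glo) in VDR-bla HEK 293T cells after 16 h compound exposure at 37C in the presence of 3 nM final 1-alpha,25-dihydroxy vitamin D3.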
# [7] = qHTS assay to identify small molecule agonists of the NFkB signaling pathway (AID 1159509; active = well fitted curve in the direction sought with a large enough effect in the signal ratio in the repeat runs, not every such curve was filed as active; the % refers to the signal ratio; also: series mostly up to about 61 µM)
# Outline: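 Pathway activation was measured in ME-180 cells stably expressing beta-lactamase under NF-kB response element control. Substrate cleavage was read as the 460/530 nm emission shift after 5 hr compound incubation.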
# [8] = qHTS assay to identify small molecule agonists of the endoplasmic reticulum stress response signaling pathway (AID 1159516; active = well fitted activation curve with a large enough effect in the signal ratio in the repeat runs, not every such curve was filed as active; the % refers to the signal ratio)
# Outline: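 HeLa ESRE-bla reporter line; cpd 5 h, 37 C/5% CO2; LiveBLAzer B/G FRET substrate 2 h RT; ex 405, em 460/530 nm.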
# [9] = qHTS assay to identify small molecule agonists of the endoplasmic reticulum stress response signaling pathway - cell viability counter screen (AID 1159517; calls by dose curve;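 also: HeLa cells carrying an ER stress response element beta-lactamase reporter; series mostly up to about 61 µM; nearly all actives have a fitted effect of over 50% in size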)
# Outline: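 ESRE-bla HeLa cells (1,500/well) were plated overnight at 37 C and exposed to compounds for 5 hr. After the 2 hr beta-lactamase substrate read, CellTiter-Glo went into the same wells, and luminescence was read after 30 min at room temperature.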
# [10] = qHTS assay to identify small molecule antagonists of the retinoid-related orphan receptor gamma (ROR-gamma) signaling pathway - cell viability counter screen (AID 1159520); also: nearly all actives have a fitted effect of over 50% in size
# Outline: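 Cytotoxicity was read from cellular ATP (CellTiter-Glo luminescence) after 16 hr at 37 C with 1 uM doxycycline induction. The inducer was added 2 hr after compound transfer to Tet-on ROR gamma CHO cells.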
# [11] = qHTS assay to identify small molecule agonists of the AP-1 signaling pathway - cell viability counter screen (AID 1159525; calls by dose curve; also: nearly all actives have a fitted effect of over 55% in size)
# Outline: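 Intracellular ATP by Cell Titer Glo luminescence (30 min, RT) in the same ME-180 AP-1-bla wells after the 5 h compound exposure at 37 °C. Normalised to tetra n-octyl ammonium bromide and DMSO controls.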
# [12] = qHTS assay to identify small molecule agonists of the AP-1 signaling pathway (AID 1159526; calls by dose curve)
# [13] = qHTS assay to identify small molecule antagonists of the peroxisome proliferator-activated receptor delta (PPARd) signaling pathway - cell viability counter screen (AID 743213); also: nearly all actives have a fitted effect of over 50% in size
# Outline: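 Luminescence from CellTiter-Glo, added after the bla read and incubated 30 min at room temperature, gives viability of HEK293H PPARd-bla cells exposed to compounds for 17 h at 37 C with 300 nM L165041.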
# [14] = target: Bile acid receptor (Homo sapiens) (UniProt Q96RI1); test: qHTS assay to identify small molecule antagonists of the farnesoid-X-receptor (FXR) signaling pathway (AID 743217; active = well fitted inhibition curve with a large enough effect in the signal ratio in the repeat runs, not every such curve was filed as active; the % refers to the signal ratio)
# Outline: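 Read-out: beta-lactamase FRET fluorescence (LiveBLAzer B/G substrate, 2 h, room temperature) in GeneBLAzer FXR-UAS-bla HEK 293T cells. Compounds were co-dosed with 50 uM chenodeoxycholic acid (final) and incubated 16 h at 37 °C.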
# [15] = target: Bile acid receptor (Homo sapiens) (UniProt Q96RI1); test: qHTS assay to identify small molecule agonists of the farnesoid-X-receptor (FXR) signaling pathway (AID 743220; active = well fitted activation curve with a large enough effect in the signal ratio in the repeat runs, not every such curve was filed as active; the % refers to the signal ratio)
# Outline: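 FXR-UAS-bla HEK 293T cells carrying a UAS-driven beta-lactamase reporter were plated for 5 h at 37C/5% CO2, then exposed to DMSO-dissolved Tox21 10K compounds for 16 h at 37C. A LiveBLAzer B/G FRET substrate was loaded for 2 h at room temperature before fluorescence reading.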
# [16] = target: Vitamin D3 receptor (Homo sapiens) (UniProt P11473); test: qHTS assay to identify small molecule antagonists of the vitamin D receptor (VDR) signaling pathway (AID 743223; active = well fitted inhibition curve with a large enough effect in the signal ratio in the repeat runs, not every such curve was filed as active; the % refers to the signal ratio)
# Outline: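 Agonist 1alpha,25-dihydroxyvitamin D3 (3 nM in well) was added with each compound to VDR-bla cells preincubated 4 h. Cells stood 16 h at 37C, then FRET substrate 2 h at room temperature; fluorescence intensity recorded.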
# [17] = qHTS assay to identify small molecule agonists of the vitamin D receptor (VDR) signaling pathway - cell viability counter screen (AID 743224)
# Outline: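 Cytotoxicity counter screen: VDR-bla cells, 16 h compound exposure at 37C, 5% CO2; CellTiter-Glo luminescence, 30 min RT, same wells as bla read.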
# [18] = target: Nuclear receptor ROR-gamma (Homo sapiens) (UniProt P51449); test: qHTS assay to identify small molecule antagonists of the retinoid-related orphan receptor gamma (ROR-gamma) signaling pathway (AID 1159521; also: nearly all actives have a fitted effect of over 50% in size; also: potency is read from the fitted curve at half-maximal effect)
# Outline: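 CHO cells expressing RORγ under a TET-on promoter, luciferase under RORE control. Dox 1 uM final, 16 h; compounds added 2 h prior. Luminescence decrease measured.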
# [19] = target: Peroxisome proliferator-activated receptor delta (Homo sapiens) (UniProt Q03181); test: qHTS assay to identify small molecule antagonists of the peroxisome proliferator-activated receptor delta (PPARd) signaling pathway (AID 743215; active = well fitted inhibition curve with a large enough effect in the signal ratio in the repeat runs, not every such curve was filed as active; the % refers to the signal ratio;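 also: cells stimulated with agonist L165041 at 300 nM final during compound exposure; series mostly up to about 62 µM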)
# Outline: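 HEK293H GeneBLAzer PPARd UAS-bla reporter cells; cpd + L165041 300 nM final, 17 h 37 C; LiveBLAzer B/G FRET substrate 2 h RT; fluorescence intensity read-out. Antagonist mode.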
# Bile acid receptor (Homo sapiens), sequence (Q96RI1 whole entry, looked up): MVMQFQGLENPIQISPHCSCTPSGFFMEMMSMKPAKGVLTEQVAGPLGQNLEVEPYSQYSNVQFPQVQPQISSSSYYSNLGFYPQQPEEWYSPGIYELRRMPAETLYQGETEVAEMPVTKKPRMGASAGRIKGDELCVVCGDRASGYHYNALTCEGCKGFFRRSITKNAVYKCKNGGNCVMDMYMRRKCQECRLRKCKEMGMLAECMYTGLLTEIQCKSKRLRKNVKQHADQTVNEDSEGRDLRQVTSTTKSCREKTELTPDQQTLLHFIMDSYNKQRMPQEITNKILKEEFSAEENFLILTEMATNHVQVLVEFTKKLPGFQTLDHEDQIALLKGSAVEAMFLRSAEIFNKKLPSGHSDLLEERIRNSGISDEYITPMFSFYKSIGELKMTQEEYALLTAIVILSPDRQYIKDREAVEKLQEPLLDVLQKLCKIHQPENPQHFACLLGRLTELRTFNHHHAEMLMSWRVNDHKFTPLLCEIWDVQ
# Peroxisome proliferator-activated receptor delta (Homo sapiens), sequence (Q03181 whole entry, looked up): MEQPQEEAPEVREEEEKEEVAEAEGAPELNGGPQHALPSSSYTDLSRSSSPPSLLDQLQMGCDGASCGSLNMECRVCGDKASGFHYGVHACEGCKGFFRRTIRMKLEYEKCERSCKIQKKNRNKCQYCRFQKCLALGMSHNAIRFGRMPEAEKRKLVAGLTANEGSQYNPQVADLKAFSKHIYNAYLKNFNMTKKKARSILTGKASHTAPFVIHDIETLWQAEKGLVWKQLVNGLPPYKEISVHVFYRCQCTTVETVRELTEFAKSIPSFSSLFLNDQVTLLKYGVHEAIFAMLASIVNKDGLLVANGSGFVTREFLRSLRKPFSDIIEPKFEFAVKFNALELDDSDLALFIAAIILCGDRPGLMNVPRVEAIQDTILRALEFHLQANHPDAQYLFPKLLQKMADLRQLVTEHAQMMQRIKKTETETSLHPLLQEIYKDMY
# Vitamin D3 receptor (Homo sapiens), sequence (P11473 whole entry, looked up): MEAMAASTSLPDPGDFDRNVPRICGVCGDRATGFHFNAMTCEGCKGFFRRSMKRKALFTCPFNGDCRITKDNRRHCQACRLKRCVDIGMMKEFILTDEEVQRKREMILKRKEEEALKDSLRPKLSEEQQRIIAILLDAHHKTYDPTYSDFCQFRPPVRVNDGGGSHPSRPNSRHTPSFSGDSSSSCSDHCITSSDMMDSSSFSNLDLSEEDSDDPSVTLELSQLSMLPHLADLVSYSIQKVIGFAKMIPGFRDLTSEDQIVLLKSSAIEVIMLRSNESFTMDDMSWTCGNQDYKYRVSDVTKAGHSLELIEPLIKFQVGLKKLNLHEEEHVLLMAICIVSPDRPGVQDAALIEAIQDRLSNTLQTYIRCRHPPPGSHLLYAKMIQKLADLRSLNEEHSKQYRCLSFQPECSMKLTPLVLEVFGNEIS
Compound,Potency [1],Potency [2],Potency [3],Potency [4],Potency [5],Potency [6],Potency [7],Potency [8],Potency [9],Potency [10],Potency [11],Potency [12],Potency [13],Potency [14],Potency [15],Potency [16],Potency [17],Potency [18],Potency [19]
CCC1(CO)COCOC1,inactive,inactive,inactive,inactive,inactive,inactive,inactive,inactive,inactive,inactive,inactive,inactive,–,–,–,–,–,–,–
CC(=O)OCC[N+](C)(C)C,inactive,inactive,inactive,inactive,inactive,inactive,inactive,inactive,inactive,inactive,–,–,inactive,inactive,inactive,inactive,inactive,inactive,–
CCn1cc(C(=O)O)c(=O)c2cc(F)c(N3CCNCC3)cc21,inactive,inactive,inactive,inactive,–,inactive,inactive,inactive,inactive,inactive,–,inactive,inactive,–,–,–,inactive,inactive,–
FC(F)(F)c1ccccc1Cl,inactive,inactive,inactive,inactive,inactive,inactive,inactive,inactive,inactive,inactive,inactive,inactive,inactive,inactive,inactive,inactive,inactive,–,inactive
COc1ccccc1N1CCN(CCCCNC(=O)c2ccc(-c3ccc(C(C)=O)cc3)cc2)CC1,inactive,inactive,inactive,inactive,inactive,inactive,inactive,inactive,inactive,inactive,inactive,inactive,inactive,inactive,inactive,inactive,inactive,–,inactive
CCCCOc1ccc(OCCCN2CCOCC2)cc1,inactive,–,–,inactive,inactive,inactive,inactive,inactive,inactive,inactive,inactive,inactive,inactive,inactive,inactive,–,inactive,–,–
Cc1ccc2c(Br)cc(Br)c(O)c2n1,inactive,inactive,inactive,inactive,inactive,–,inactive,inactive,inactive,–,–,–,inactive,–,–,inactive,inactive,–,–
CCOC(=O)c1ccc(C#Cc2ccc3c(c2)C(C)(C)CCS3)nc1,–,–,inactive,inactive,–,inactive,inactive,–,inactive,inactive,inactive,inactive,inactive,–,–,–,inactive,inactive,–
CC(=O)N/N=C/c1ccc([N+](=O)[O-])o1,inactive,inactive,inactive,inactive,inactive,inactive,inactive,inactive,inactive,–,–,inactive,inactive,–,–,–,inactive,–,inactive
O=[N+]([O-])c1cc(C2CCCCC2)c(O)c([N+](=O)[O-])c1,–,–,inactive,inactive,–,–,inactive,inactive,inactive,–,–,–,–,–,inactive,–,–,4.31 µM (active),–
CC/C=C1/OC(=O)c2ccccc21,inactive,inactive,inactive,inactive,inactive,inactive,inactive,–,inactive,inactive,–,–,inactive,–,–,inactive,inactive,inactive,inactive
